DAGLB inhibitor: DAGLB lipase inhibitors, primary screen, biochemical, fluorescence, HTS; Diacylglycerol lipase-beta (Homo sapiens), Q8NCG7; inhibition, % at 5.17 µM; 340,000 compounds, 0.059% hits; AID 504411, 2011; HEK293T DAGLB membrane lysate, EnzChek fluorogenic substrate; in the data active = inhibition above about 34%
sPLA2-III inh: human group III sPLA2 inhibitors, primary screen, biochemical, QFRET, BODIPY PC-A2 liposome substrate | AID 743126, 2013 | 370,000 compounds, 0.56% hits | inhibition, % at 12.2 µM | QFRET BODIPY PC-A2 liposome hydrolysis, fluorescence;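 active = inhibition above mean plus 3 SD of compounds lying within the high and low control bounds, cut at about 19% in these data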
Target sequence (Q9NZ20 whole entry, looked up): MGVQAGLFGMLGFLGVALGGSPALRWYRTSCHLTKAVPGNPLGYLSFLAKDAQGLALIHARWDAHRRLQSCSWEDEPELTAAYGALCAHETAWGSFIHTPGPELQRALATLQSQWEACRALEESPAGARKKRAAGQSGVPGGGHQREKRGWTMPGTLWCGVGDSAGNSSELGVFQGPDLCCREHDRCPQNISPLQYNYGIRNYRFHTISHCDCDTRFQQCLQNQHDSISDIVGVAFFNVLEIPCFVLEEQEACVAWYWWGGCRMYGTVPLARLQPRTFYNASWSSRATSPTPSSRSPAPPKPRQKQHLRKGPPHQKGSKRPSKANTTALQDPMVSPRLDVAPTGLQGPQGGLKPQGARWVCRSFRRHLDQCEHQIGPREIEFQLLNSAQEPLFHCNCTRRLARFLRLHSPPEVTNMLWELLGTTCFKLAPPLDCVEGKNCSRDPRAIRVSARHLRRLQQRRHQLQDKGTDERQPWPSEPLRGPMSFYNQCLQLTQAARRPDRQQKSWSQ
NadD block: inhibitors of S. aureus NadD, primary screen, biochemical, colorimetric, uHTS | purified NadD enzyme, colorimetric absorbance read-out | inhibition, % at 20 µM | 360,000 compounds, 0.78% hits; in the data active = inhibition above about 26%
Neddyl block: inhibitors of cullin neddylation, primary screen, biochemical, TR-FRET, uHTS, NAE and Ubc12 | inhibition, % at 25 µM | AID 651699, 2012 | 360,000 compounds, 0.58% hits; in the data active = inhibition above about 36%
ARNT-TACC3 inh: disruptors of ARNT/TACC3 protein interaction, primary screen, biochemical, AlphaScreen, single concentration; inhibition, % at 9.99 µM; 390,000 compounds, 0.66% hits; AID 623870, 2012; Transforming acidic coiled-coil-containing protein 3 (Homo sapiens), Q9Y6A5; AlphaScreen His-ARNT PAS-B/GST-TACC3 binding, luminescence; TACC3 fragment carries E629A point mutation;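 active = mean inhibition of replicates at least 50% and at least half of replicates each reaching 50%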
NadD conf: inhibitors of S. aureus NadD, confirmation, biochemical, colorimetric, single concentration; shares compounds with NadD block; purified S. aureus NadD, colorimetric enzyme assay; inhibition, % at 20 µM; 2,000 compounds, 13% hits; in the data active = inhibition mostly above about 42%, no sharp cut-off; inactive = mostly below about 42%
Each line names hits and unclear results; the compound was inactive in the other large screens (follow-up assays come after a bar, where shown). The list is not random: actives were taken first. Their share in the collection is about 2%.

O=C(CSc1nnc(SCc2ccccc2)s1)N/N=C/C=C/c1ccco1	NadD block 48 | NadD conf 43
COCCNC(=O)C[C@H]1C=C[C@H](NS(=O)(=O)c2ccc(C)cc2)[C@@H](CO)O1	none (no result: DAGLB inhibitor, sPLA2-III inh, NadD block, Neddyl block)
Cn1c2ccccc2c(=O)c2ccc(C#Cc3ccc(N)cc3)cc21	NadD block 50.6 (no result: ARNT-TACC3 inh) | NadD conf inactive
CC=Cc1ccc2n(c1=O)C[C@H]1[C@H](CO)[C@@H](C(=O)NCCc3ccccc3)N(CCC)[C@@H]21 (mixture of isomers)	none (no result: DAGLB inhibitor, sPLA2-III inh, NadD block, Neddyl block)
O=C(N/N=C/c1ccc(-c2ccc(Cl)c(C(=O)O)c2)o1)c1cc2c(ccc3ccccc32)o1	NadD block 39.1 (not shown: Neddyl block) | NadD conf 51.5
NS(=O)(=O)c1ccc(NC(=O)/C=C/c2cn(-c3ccccc3)nc2-c2cccc(Cl)c2)cc1	NadD block 41 | NadD conf inactive
Cc1ccc2nc(/C(C#N)=C\c3ccc(Oc4ccc([N+](=O)[O-])cn4)cc3)[nH]c2c1	NadD block 36 | NadD conf inactive
Cc1ccc(-c2ccc(/C=N\NC(=O)c3cc4c(ccc5ccccc54)o3)o2)cc1[N+](=O)[O-]	NadD block 44.5 | NadD conf inactive
CCn1c(SCC(=O)Nc2oc(-c3ccccc3)c(-c3ccccc3)c2C#N)nnc1-c1ccco1	NadD block 29 | NadD conf inactive
Cc1cc([N+](=O)[O-])ccc1-c1ccc(/C=N/NC(=O)c2ccc(Br)o2)o1	NadD block 30.8 | NadD conf inactive
COc1ccc(C2C(C#N)=C3NC(=O)c4c(sc5c4CCCCC5)N3C3=C2C(=O)CC(C)(C)C3)cc1 (configuration not stated)	NadD block 61 | NadD conf inactive
O=C(N/N=C/c1ccccc1Cl)c1nc2ccc([N+](=O)[O-])cc2c(=O)[nH]1	NadD block 36 (no result: ARNT-TACC3 inh) | NadD conf inactive
N#Cc1c(NC(=O)CN2C(=O)c3ccccc3C2=O)oc(-c2ccccc2)c1-c1ccccc1	NadD block 33 | NadD conf inactive
O=C(Nc1ccc(C2=NCCN2)cc1)c1ccc(C(=O)Nc2ccc(C3=NCCN3)cc2)c(Cl)c1	NadD block 30 | NadD conf inactive
CN(C)c1ccnc2c[cH-]cc12.[Fe].c1ccc(-[c-]2[c-](-c3ccccc3)[c-](-c3ccccc3)[c-](-c3ccccc3)[c-]2-c2ccccc2)cc1 (configuration not stated)	NadD block 29 | NadD conf inactive
CCS(=O)(=O)Nc1ccc2c(c1)C(=O)N(C)C[C@@H](OC)[C@H](C)CN(CCC(F)(F)F)[C@@H](C)CO2	none (no result: DAGLB inhibitor, sPLA2-III inh, NadD block, Neddyl block)
CCOC(=O)N1CCN(S(=O)(=O)c2ccc(C(=O)N(CCN(CC)CC)c3nc4c(C)cccc4s3)cc2)CC1	none
CCCOc1ccc(C(=O)N/N=C/c2ccc(-c3ccc(S(=O)(=O)Nc4ncccn4)cc3)o2)cc1	NadD block 32 (not shown: Neddyl block) | NadD conf 49
Clc1ccc(/C=N/NC2=Nc3cccc4cccc2c34)cc1	NadD block 30 (no result: ARNT-TACC3 inh) | NadD conf inactive
CCn1c2ccccc2c2cc(NC(=O)COC(=O)c3cc(Cl)c(N)cc3OC)ccc21	NadD block 35.8 | NadD conf inactive
COc1ccc(-c2cc(C(=O)Nc3sc4c(c3C#N)CCCC4)c3ccccc3n2)cc1	NadD block 36 (not shown: Neddyl block) | NadD conf inactive
O=C(NCc1ccccc1)[C@H]1CCCN1C(=O)[C@H]1CCCN1C(=O)c1ccccc1	none (no result: DAGLB inhibitor, NadD block, Neddyl block, ARNT-TACC3 inh)
CSc1ncc(CN2CCCC(C(=O)Nc3ccc(-c4ccco4)cc3)C2)cn1 (configuration not stated)	NadD block 47 | NadD conf inactive
CC[n+]1ccccc1/C=C/c1ccc(N(C)C)cc1	none
C[C@@H]1CCCCO[C@H](CN(C)C(=O)Nc2ccc3c(c2)OCO3)[C@H](C)CN([C@H](C)CO)C(=O)c2cc(NC(=O)NC3CCCCC3)ccc2O1	none (no result: DAGLB inhibitor, sPLA2-III inh, NadD block, Neddyl block)
CO[C@H]1CN(C)C(=O)c2ccc(NC(=O)C3CC3)cc2OC[C@@H](C)N(Cc2ccncc2)C[C@H]1C	none (no result: DAGLB inhibitor, sPLA2-III inh, NadD block, Neddyl block)
CC1CCc2c(sc(NC(=O)Cn3nc(C(=O)O)c4ccccc4c3=O)c2C#N)C1 (configuration not stated)	NadD block 39 | NadD conf inactive
CC(C)CC(C(=O)Nc1oc(-c2ccccc2)c(-c2ccccc2)c1C#N)N1C(=O)c2ccccc2C1=O (configuration not stated)	NadD block 36 | NadD conf inactive
OC(CNCC1CCCO1)Cn1c2ccc(Cl)cc2c2cc(Cl)ccc21 (configuration not stated)	none
COc1ccc(/C(C)=N/OCC(=O)Nc2nc3ccccc3s2)cc1OC	none
COc1ccc2cc(-c3cc(C(=O)OCC(=O)Nc4c(C)n(C)n(-c5ccccc5)c4=O)c4ccccc4n3)ccc2c1	NadD block 40 (not shown: Neddyl block) | NadD conf inactive
O=C(C[C@H]1CC[C@H](NC(=O)c2ccncc2)[C@@H](CO)O1)NCC1CC1	none (no result: DAGLB inhibitor, sPLA2-III inh, NadD block, Neddyl block)
CC(=O)N/N=C/c1c(C)[nH]n(-c2ccccc2)c1=O	none (no result: ARNT-TACC3 inh)
O=C(NC(=S)Nc1cc(-c2nc3ccccc3[nH]2)ccc1Cl)c1ccc2c(c1)OCO2	NadD block 30 | NadD conf 47
COc1cc(NC(=O)CN2c3cccc4cccc(c34)S2(=O)=O)cc(OC)c1OC	none
CN(C)CCP(=O)(c1ccccc1)c1ccccc1	none
C[C@@H]1CCCCO[C@@H](CN(C)CC2CCCCC2)[C@H](C)CN([C@@H](C)CO)C(=O)c2cc(NC(=O)Cc3ccccc3)ccc2O1	none (no result: DAGLB inhibitor, sPLA2-III inh, NadD block, Neddyl block)
Cc1ccc(S(=O)(=O)N(C)C[C@H]2OCCCC[C@H](C)Oc3ccc(NS(=O)(=O)c4c(C)noc4C)cc3C(=O)N([C@@H](C)CO)C[C@@H]2C)cc1	none (no result: DAGLB inhibitor, sPLA2-III inh, NadD block, Neddyl block)
O=C(Nc1cccc(S(=O)(=O)NC2=NCCCCC2)c1)c1cc(-c2ccco2)nc2ccccc12	NadD block 46 | NadD conf 59
Clc1ccc(C(Cn2ccnc2)OCc2c(Cl)cccc2Cl)c(Cl)c1 (configuration not stated)	NadD block 33 | NadD conf inactive
CCCNC(=O)N(C)C[C@@H]1Oc2ncc(-c3ccc(OC)cc3)cc2C(=O)N([C@H](C)CO)C[C@@H]1C	none (no result: DAGLB inhibitor, sPLA2-III inh, NadD block, Neddyl block)
O=C(N/N=C/c1ccc(Cl)c([N+](=O)[O-])c1)c1cc(-c2ccc3c4c(cccc24)CC3)n[nH]1	NadD block 51 | NadD conf inactive
O=C(NCc1nc2ccccc2[nH]1)C1=C[C@H](c2csc3ccccc23)C[C@H](OCc2ccc(CO)cc2)O1	NadD block 32 | NadD conf inactive

Assay outcomes deposited in PubChem BioAssay by several laboratories.
